The values below come from PubChem BioAssay (Tox21).

Values joined by “and” are separate entries in the source; they are usually repeats but may differ in a detail not shown here. Equal entries are not always repeated. Records with an inconclusive call do not appear. A structure can be active in one record and inactive in another. Active and inactive are the calls of the source.
% is scaled to controls: 0 for no effect and ±100 for the full control effect.

Glucocorticoid receptor (Homo sapiens), sequence (P04150 whole entry, looked up): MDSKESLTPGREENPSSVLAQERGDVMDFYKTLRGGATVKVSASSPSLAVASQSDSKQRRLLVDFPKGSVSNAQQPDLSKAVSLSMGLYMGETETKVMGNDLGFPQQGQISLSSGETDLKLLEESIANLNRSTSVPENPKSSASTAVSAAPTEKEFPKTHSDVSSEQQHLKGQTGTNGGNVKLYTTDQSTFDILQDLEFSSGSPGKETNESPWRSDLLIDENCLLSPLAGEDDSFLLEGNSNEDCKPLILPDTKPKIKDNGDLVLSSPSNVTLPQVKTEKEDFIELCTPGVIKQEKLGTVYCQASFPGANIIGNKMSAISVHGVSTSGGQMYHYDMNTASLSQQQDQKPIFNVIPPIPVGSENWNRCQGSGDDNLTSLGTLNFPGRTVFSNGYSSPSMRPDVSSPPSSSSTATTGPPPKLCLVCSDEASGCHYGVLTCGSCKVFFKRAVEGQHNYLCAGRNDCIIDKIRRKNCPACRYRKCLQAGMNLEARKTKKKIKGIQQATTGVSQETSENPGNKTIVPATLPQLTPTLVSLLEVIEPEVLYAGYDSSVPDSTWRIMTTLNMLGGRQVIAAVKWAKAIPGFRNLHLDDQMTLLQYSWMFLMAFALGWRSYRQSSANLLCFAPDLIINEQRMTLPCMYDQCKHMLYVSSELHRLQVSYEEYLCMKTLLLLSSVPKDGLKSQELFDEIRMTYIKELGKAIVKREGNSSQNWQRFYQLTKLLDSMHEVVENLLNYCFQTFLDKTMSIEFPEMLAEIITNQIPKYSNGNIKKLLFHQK

The first assay has as its target Glucocorticoid receptor (Homo sapiens) (UniProt P04150). Nature of the assay: qHTS assay to identify small molecule agonists of the glucocorticoid receptor (GR) signaling pathway (AID 720691; active = well fitted activation curve with a large enough effect in the signal ratio in the repeat runs, not every such curve was filed as active; the % refers to the signal ratio). Particulars: GR-bla HeLa, beta-lactamase reporter ratio, 18 h; series mostly up to 62.4 µM; activation: at the top concentration. The gist of the method:
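A HeLa cervical cancer line expressing GR and a glucocorticoid response element-driven beta-lactamase gene is treated with compounds for 18 h; LiveBLAzer B/G FRET substrate is then applied and fluorescence read.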
In general terms: Quantitative high-throughput screening tests each substance at several concentrations.
As to `COC(=O)N[C@H](C(=O)N[C@@H](Cc1ccccc1)[C@@H](O)CN(Cc1ccc(-c2ccccn2)cc1)NC(=O)[C@@H](NC(=O)OC)C(C)(C)C)C(C)(C)C`, the “activation” value was -5.33% (inactive).
As for `CCN1CC(CCN2CCOCC2)C(c2ccccc2)(c2ccccc2)C1=O` (stereo not given), the “activation” value was -0.0665% (inactive).
Still for that read-out and setting: the value for `NC/C=C/C(=O)O` was 3.56% (inactive).
Still for that read-out and setting: the value for `CCCOCCC` was 0.244% (inactive); that for `COc1ccccc1OCC(O)COC(N)=O` (stereo not given) was -0.463% [at 29.2 µM] (inactive).
On the same count and under the same terms, under `C=CCc1cc(OC)c(O)c(C(=O)NCCO)c1` stands -2.67% (inactive).
For `CCCCCCC`, the “activation” value was 0.215% [at 79.2 µM] (inactive).
Take `CC(C)OC(C)C`: the “activation” value is -0.298% [at 79.2 µM] (inactive).
`COc1cc(N)c(Cl)cc1C(=O)NC1CCN(Cc2ccccc2)CC1`: the “activation” value is -0.672% [at 29.2 µM] (inactive).
Still for that read-out and setting: under `CCOC(=O)NCCC[Si](OCC)(OCC)OCC` stands -3.6% (inactive); under `O=S(=O)(O)C(F)(F)F`, 10.8% (inactive).
For `Cc1cccc(C)c1NC(=O)CN1CCCCCC1`, the “activation” value was 0.0811% (inactive).
Same read-out and setting: the value for `C[C@]12C(=O)OC(=O)[C@H]1[C@H]1C=C[C@@H]2C1` was -0.161% [at 79.2 µM] (inactive); that for `CCCCC1CCC(=O)O1` (stereo not given) was -1.74% (inactive); that for `C1CSCCS1` was -3.1% (inactive).
Still for that read-out and setting: the value for `CC(CNC1CCCCC1)OC(=O)c1ccccc1` (stereo not given) was 0.257% [at 29.2 µM] (inactive).
Same read-out and setting: the value for `CCOc1ccccc1N` was -2.31% (inactive); that for `C=CCCCCCCCCO` was -1.5% (inactive); that for `O=C(C(Cl)Cl)N1CCOC12CCCCC2` was -8.59% (inactive).
In the case of `CC(C)C1=CC2=CC[C@@H]3[C@](C)(CCC[C@@]3(C)C(=O)O)[C@H]2CC1`, the Potency result is “inactive”.

For the next assay the target is unchanged. Briefly: qHTS assay to identify small molecule antagonists of the glucocorticoid receptor (GR) signaling pathway (AID 720692; active = well fitted inhibition curve with a large enough effect in the signal ratio in the repeat runs, not every such curve was filed as active; the % refers to the signal ratio; also: potency is read from the fitted curve at half-maximal effect). Particulars: GR-bla HeLa, beta-lactamase FRET ratio, dexamethasone-stimulated, 18 h; series mostly up to 58.5 µM; activity change, negative = inhibition: at the top concentration. The gist of the method: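 GRE-bla HeLa line, dex-stimulated (5 nM final). Compound exposure 18 h, 37 C. Beta-lactamase FRET read after 2 h RT substrate.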
Take `CN(C)C(=O)NC1(c2ccccc2)CCN(CCC[C@]2(c3ccc(Cl)c(Cl)c3)CCCN(C(=O)c3ccccc3)C2)CC1`: the “activity change, negative = inhibition” value was 2.4% [at 27 µM] (inactive).
Take `COC(=O)N[C@H](C(=O)N[C@@H](Cc1ccccc1)[C@@H](O)CN(Cc1ccc(-c2ccccn2)cc1)NC(=O)[C@@H](NC(=O)OC)C(C)(C)C)C(C)(C)C`: the “activity change, negative = inhibition” value was -0.679% (inactive).
As for `COc1ccc(S(=O)(=O)Nc2nnc(CC(C)C)s2)cc1`, the Potency result is “inactive”.
Take `CCN1CC(CCN2CCOCC2)C(c2ccccc2)(c2ccccc2)C1=O` (stereo not given): the “activity change, negative = inhibition” value was 9.5% (inactive).
On the same count and under the same terms, under `NC/C=C/C(=O)O` stands -10.9% (inactive); under `CCCCNC(=S)NCCCC`, -1.04% (inactive); under `CCCOCCC`, -5.24% (inactive).
Consider `C=CCc1cc(OC)c(O)c(C(=O)NCCO)c1`, for which the “activity change, negative = inhibition” value was -4.27% (inactive).
Still for that read-out and setting: under `CC(C)OC(C)C` stands -9.58% [at 78.9 µM] (inactive); under `Cc1cc(S(=O)(=O)O)c(N)cc1Cl`, 12.6% [at 78.9 µM] (inactive).
As for `COc1cc(N)c(Cl)cc1C(=O)NC1CCN(Cc2ccccc2)CC1`, the “activity change, negative = inhibition” value was 1.7% [at 27 µM] (inactive).
On the same count and under the same terms, the value for `C[C@]12C(=O)OC(=O)[C@H]1[C@H]1C=C[C@@H]2C1` was -10.8% [at 78.9 µM] (inactive); that for `CCCCC1CCC(=O)O1` (stereo not given) was -1.45% (inactive); that for `C1CSCCS1` was 26.9% (inactive).
Consider `CC(CNC1CCCCC1)OC(=O)c1ccccc1` (stereo not given), for which the “activity change, negative = inhibition” value is 15.2% [at 27 µM] (inactive).
For `C=CC(C)(O)CC/C=C(\C)CCC=C(C)C` (stereo not given), the Potency entry was “inactive”.
As to `CCOc1ccccc1N`, the “activity change, negative = inhibition” value is -15.7% (inactive).
Still for that read-out and setting: the value for `C=CCCCCCCCCO` was 2.42% (inactive); that for `O=C(C(Cl)Cl)N1CCOC12CCCCC2` was -6.73% (inactive).
As to `CC(C)C1=CC2=CC[C@@H]3[C@](C)(CCC[C@@]3(C)C(=O)O)[C@H]2CC1`, the Potency result is “inactive and 54.9 µM (active)”.
